The list is not random: actives were taken first. Their share in the collection is about 2%.
BJeLR viability – kills HRASV12-expressing BJeLR cells | BJeLR (HRASV12) viability, CellTiter-Glo ATP luminescence, 48 h | inhibition, % (test concentration not listed) | hit rate 0.17% among 300,000; in the data active = inhibition above about 50%
PrP UTR inh – inhibition of PrP 5' UTR reporter expression | hit rate 0.35% among 340,000 | cell-based PrP 5' UTR mRNA reporter, plate reader | inhibition, % (test concentration not listed) | AID 488862; in the data active = inhibition above about 52%; note: 0 = median of the neutral control wells
CCHFV vOTU inh – blocks the CCHF virus ovarian tumor domain protease | CCHFV vOTU protease, Pep-AMC fluorescence | inhibition, % at 11.5 µM | hit rate 0.55% among 370,000 | AID 651958; in the data active = inhibition above about 30%; note: 0% = vehicle wells with enzyme and 100% = no enzyme wells
PrPC TRFRET – inhibitors of human cell surface prion protein PrPC; P04156; TR-FRET read-out; inhibition, % at 13.8 µM; hit rate 0.43% among 370,000; in the data active = inhibition above about 24%; note: 0% = median of the test wells and 100% = reference compound wells
Y pestis TopoI – inhibitors of Yersinia pestis topoisomerase I; activity, % at 10 µM; Y. pestis Topo-I cleavage product accumulation, plate reader; hit rate 0.064% among 360,000; in the data active = activity above about 50%, passing the limit was not always enough
PfHsp40 yeast – restores yeast growth despite PfHsp40 toxicity. S. cerevisiae expressing PfHsp40, growth rescue, ATP luminescence. growth rescue, % at 12.5 µM. hit rate 0.68% among 340,000; in the data active = growth rescue above about 28%, passing the limit was not always enough;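 note: yeast W303a lacking pdr1 and pdr3 grown in galactose medium; growth measured after three days at 30 °C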
The depositor's hits bear a star; nt = no result shown; ! = not confirmed by another sample.

SMILES	BJeLR viability	PrP UTR inh	CCHFV vOTU inh	PrPC TRFRET	Y pestis TopoI	PfHsp40 yeast
CC=CC(C)=CC(C)C(=O)CC(O)CC1CC(=O)NC(=O)C1 (stereo not drawn)	nt	nt	1.1	45.5*	7.0	nt
O=C(Nc1ccc(NC(=O)c2ccco2)cc1)c1ccco1	3.1	-23.2	-1.2	3.6	-2.5	-1.2
O=C(CSc1nc2ccccc2[nH]1)NN=Cc1ccccc1C(=O)O	nt	nt	0.9	-9.4	nt	nt
CCCOc1ccc(N2C(=O)CC(N3CCC(C(=O)OCC)CC3)C2=O)cc1 (stereo not drawn)	-5.4	-14.7	-10.2	8.7	-6.3	522.9*
Cc1ccccc1NC(=O)CN1C(=O)CCSc2ccccc21	nt	nt	-3.6	1.4	nt	nt
COc1ccc(NC(=O)/C(C#N)=C\c2ccc(-c3cccc(C(=O)O)c3C)o2)cc1	5.6	-28.8	13.6	-32.6	-5.9	0.2
COC[C@H]1OC(=O)c2coc3c2[C@@]1(C)C1=C(C3=O)[C@@H]2CCC(=O)[C@@]2(C)C[C@H]1OC(C)=O	nt	14.8	0.9	-11.2	3.9	122.8*
COc1cccc(/C=C2\SC(=S)N(CCCC(=O)Nc3cc(C)on3)C2=O)c1	100.0*	-4.3	3.4	0.6	3.3	0.2
COC(=O)c1cc(=O)n(-c2ccc(C(F)(F)F)cc2)[nH]1	2.7	-12.5	9.8	-2.7	-2.9	189.6*
Cn1c(NCc2ccccc2)nc2cc(-c3ccccc3)sc2c1=O	nt	nt	0.1	3.1	-1.0	nt
S=C(NCc1ccco1)Nc1ccc(Oc2ccc(Cl)cc2)cc1	7.0	-8.7	1.4	-1.0	-2.4	194.3*
O=C1COc2ccc(S(=O)(=O)N3CCN(c4cccc(Cl)c4)CC3)cc2N1	-3.3	-11.4	1.1	-1.5	14.8	53.4*
Cc1cccc(NC(=O)CSc2nnc(-c3cccnc3)n2Cc2ccco2)c1C	nt	nt	1.8	2.2	nt	nt
Cc1ccc(-c2cc(C(=O)N=Nc3c(O)[nH]c4ccccc34)[nH]n2)cc1C	nt	nt	6.2	4.1	nt	nt
COc1ccc(N=Nc2c(C)n[nH]c2C)cc1	-6.8	-28.9	6.2	2.5	-7.1	0.2
CCN(CC)c1ccc2nc3ccc(N)cc3[n+](-c3ccccc3)c2c1	nt	-19.1	14.7	-50.9	534.2*	-0.1
COc1cc2c(cc1/C=C/[N+](=O)[O-])OCO2	37.3	-29.3	-6.1	-2.1	-0.1	241.9*
C#CCNC(=O)C[C@H]1C[C@@]2(C(=O)OC)C(=C[C@H](C(C)(C)C)O[C@@H]2C)N(CCC2=CCCCC2)C1=O	nt	nt	8.0	1.7	nt	nt
C[C@H](O)[C@@H]1C(=O)N2CCc3c([nH]c4c(-c5ccccc5)cccc34)[C@@H]2C[C@@H]1N(C)C(=O)/C=C/c1ccccc1	nt	nt	-10.5	2.9	nt	nt
O[C@@H](c1cc(C(F)(F)F)nc2c(C(F)(F)F)cccc12)[C@H]1CCCCN1	8.5	-12.3	0.8	3.9	-14.7	1.9
Cc1cc(C)c(C(=O)CN2C(=O)NC3(CCCCCC3)C2=O)cc1C	11.2	-42.6	-1.1	5.8	4.9	51.7*
O=C1COc2ccc(S(=O)(=O)CCC(=O)N3CCN(c4cccc(Cl)c4)CC3)cc2N1	-4.7	6.7	-2.8	5.2	3.3	-0.9
CCc1nc(N)nc(N)c1-c1ccc(Cl)cc1	61.9*	-3.6	-3.2	-9.6	-13.8	-0.8
CC12CCC(O)CC1=CCC1C2CCC2(C)C3=NN=CC3CC12 (stereo not drawn)	nt	-14.2	6.0	-4.3	0.0	85.5*
CCOC(=O)c1ccc(NC(=O)OC[C@@H]2CSCCS(=O)(=O)N2)cc1	nt	nt	1.4	-5.9	nt	nt
SMILES	BJeLR viability	PrP UTR inh	CCHFV vOTU inh	PrPC TRFRET	Y pestis TopoI	PfHsp40 yeast
Cc1ccc(N2C(=O)C(F)(F)C2c2ccccc2)cc1 (stereo not drawn)	5.5	-11.8	7.8	6.7	2.0	7.3
CCCCCCCC(=O)N[C@H]1CC[C@@]23CCCN2C(=O)CCC[C@H]3[C@H]1C	nt	nt	nt	-1.5	nt	nt
O=c1[nH]c(=O)n([C@H]2C[C@H](O)[C@@H](CO)O2)cc1I	nt	-35.3	0.7	-4.9	2.8	75.9*
O=C(C(=O)N1CCN(S(=O)(=O)c2cccc(C(F)(F)F)c2)CC1)c1cccc(C(F)(F)F)c1	nt	nt	29.1	-0.9	nt	nt
C[C@H](CO)N1C[C@H](C)[C@@H](CN(C)S(=O)(=O)c2ccc(F)cc2)Oc2cc(Br)ccc2S1(=O)=O	nt	nt	18.7	-5.1	nt	nt
O=C(CCn1nnc2ccccc21)N1CCN(c2cccc(C(F)(F)F)c2)CC1	nt	nt	6.9	2.6	nt	nt
Cc1cc2c(nc1C)CCCN2S(=O)(=O)c1c(C)noc1C	nt	nt	4.8	-7.5	nt	nt
CCN(CC)C(=O)CC[C@@H]1CC[C@]2(CCCN(Cc3cccs3)C2)O1	nt	nt	-2.5	-2.4	nt	nt
C[C@H]1CC[C@@H]2[C@@H](C)[C@H]3[C@H](C[C@H]4[C@@H]5CC=C6C[C@@H](O[C@@H]7O[C@H](CO)[C@H](O)[C@H](O[C@@H]8O[C@H](CO)[C@@H](O)[C@H](O)[C@H]8O)[C@H]7O[C@@H]7O[C@@H](C)[C@H](O)[C@@H](O)[C@H]7O)CC[C@]6(C)[C@H]5CC[C@]34C)N2C1	-3.9	-51.0	-5.8	6.1	5.7	-1.3
CCOC(=O)c1ccc(N2C(=O)CC(N3CCN(Cc4ccccc4)CC3)C2=O)cc1 (stereo not drawn)	10.5	3.5	8.4	1.3	1.4	-0.2
Cn1c(N)c(C(=O)COC(=O)c2ccc(Br)o2)c(=O)n(C)c1=O	7.3	-2.1	-6.5	-5.0	0.7	-0.1
O=S(=O)(c1ccc(SCc2ccc(Cl)cc2)nc1)N1CCCC1	nt	-11.1	20.0	14.3	53.5*	0.9
O=[N+]([O-])c1nn(-c2ccc3c(c2)OCCO3)n(O)c1=Nc1ccc(Cl)cc1	6.8	14.1	17.4	-13.0	0.6	0.4
Cc1ccc(NC(=O)CSc2ccc(-c3ccccn3)nn2)c(C)c1	6.0	-12.5	0.2	-1.7	9.3	104.7*
CCCCCOC(=O)Nc1nc(=O)n([C@@H]2O[C@H](C)[C@@H](O)[C@H]2O)cc1F	nt	nt	-12.5	-0.3	nt	nt
COc1c(C(CC(C)C)OC(C)=O)ccc2c1C(=O)OCc1cc(C)cc(O)c1O2 (stereo not drawn)	14.3	-7.2	20.5	18.9	27.5	161.0*
CCc1oc2ccccc2c1C(=O)c1cc(Br)c(O)c(Br)c1	2.5	-11.1	18.0	9.4	-2.3	259.2*!
C=CCn1c(Cc2cccs2)nnc1SCC(=O)Nc1cccc2ccccc12	nt	nt	-3.3	3.6	nt	nt
COCCCNc1oc(-c2ccccc2F)nc1C#N	-1.9	-28.7	-67.9	0.7	9.7	34.4*
Cc1cc(Cl)ccc1OCC(=O)NC(=S)Nc1ccccc1N1CCOCC1	-14.8	-26.3	-1.7	8.0	-4.8	-0.8
CC(NC(=O)c1csc2ccccc12)C1CCCO1 (stereo not drawn)	2.3	-15.3	-11.9	12.7	-2.7	-1.5
C#CCCC(=O)O[C@H]1CCC[C@@]2(C(=O)N(Cc3ccccc3)c3ccccc32)[C@H]1NC(=O)CCc1ccccc1	nt	nt	6.2	12.3	nt	nt
COc1ccc(NC(=O)CSc2ccc(-c3ccccn3)nn2)cc1OC	15.5	-49.8	6.6	-6.1	1.5	215.2*
Cc1cccc(OP(=O)(Nc2cccnc2)Oc2cccc(C)c2)c1	0.6	-13.0	0.5	2.5	20.3	0.7
O=C(O)c1ccc(CN2C(=O)c3cccc4c([N+](=O)[O-])ccc(c34)C2=O)cc1	72.9*	-8.4	nt	nt	-8.1	-1.6
COC(=O)C1=C(C)NC(=S)NC1c1ccc(Br)cc1 (stereo not drawn)	nt	nt	1.0	2.0	nt	nt
CCOC(=O)[C@]12Cc3cc(Cl)ccc3[C@H]1N(C1CCCCC1)C(=O)c1cc(OC)ccc12	nt	nt	5.0	46.8*	nt	nt
CN(C)c1ccc(C=c2c3ccccc3n3c2c2ccccc2[n+]3C)cc1	nt	24.2	0.4	-102.5	-56.0	1.8
O=C(Nc1cccc(Cl)c1)c1ccc2c(c1)OCCO2	0.4	-86.1	-2.8	5.0	-4.4	80.8*

Screening results as filed in PubChem BioAssay.
